From PubChem BioAssay (NCI) come the findings set out here.

Test in all cases: NCI-60 one-dose screen, 48 h (100 = growth as untreated, 0 = no growth, -100 = all killed)
Holding throughout (conditions): 10 µM unless noted

Assay [1] concerns DU-145 prostate.
For assay [2], the system named is K-562 leukemia.
Assay [3] deals with MALME-3M melanoma.
Assay [4] relates to MDA-MB-231 breast.
Assay [5] has as its system RXF 393 renal.
The test system of assay [6] is SF-268 CNS.
Assay [7] relates to SF-539 CNS.
For assay [8], the system named is UACC-257 melanoma.
Assay [9] concerns M14 melanoma.
Assay [10] relates to SF-295 CNS.

The panel holds about 83,000 compounds, 20% with a hit somewhere; the sample as a whole holds those more often.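 Negative percent growth values reflect cell death: -40 means 40% of the cells present at the start died, and -100 means all died.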 Values without a mark were called inactive. Activity calls are given as the source filed them. Rule for the calls: active = growth percent below 10; inactive = the rest.

For the compound `CC1CC=CCC1C1OCC(C)(C)CO1` (stereo unspecified), the growth in assay [1] is 108%; in [2], 102%; in assay [3] it was 109%; in assay [4], 112%; in [5] it was 103%; in assay [6], 106%. The growth in assay [7] is 95.5%; in assay [8] it was 97%; in assay [9] it was 101%.

`CCOC(=O)C(C(=O)OCC)C1CCCCC1`: the growth was 107% in assay [1]; 104% in assay [2]; 96% in [3]; 108% in [4]; 107% in [5]; 99.1% in [6]. For the same compound, the growth was 99.4% in [7], 96.3% in [8] and 102% in assay [9].

On to `COc1cccc(C=Nc2cc(C(C)C)c(O)cc2C)c1O`, for which the growth is 114% in assay [1]; 107% in assay [2]; 106% in assay [3]; 88.9% in [4]; 104% in [5]; 92.1% in assay [6]. In addition, the growth in [7] is 91.7%; in [8] it was 111%; in assay [9], 106%.

For the compound `O=C1CSC(c2ccccc2Cl)N1c1nnc(Cn2nnc3ccccc32)o1` (stereo unspecified), the growth in assay [1] was 91.8%; in assay [2], 69.6%; in assay [3], 127%; in assay [4], 77.1%; in [5], 90.1%; in [6], 84.2%. Moreover, the growth in assay [7] is 89%; in [8], 94.7%; in assay [9] it was 89.8%.

In the case of `CC(C)=CCNc1ncnc2c1ncn2C1OC(COP(=O)(O)O)C(O)C1O` (stereo unspecified), the growth in assay [1] was 4.87% (active); in [2] it was 16.1%; in assay [3], 68.5%; in assay [4], 5.56% (active); in [6], 59.9%; in assay [10], 25.6%. Also, the values for the growth in assay [7], in assay [8] and in assay [9] were 52%, 94.1% and 50.5%, respectively.

Take `Cc1nn2c(/C=C3/C(=O)Nc4cc(Cl)ccc43)c(-c3ccccc3)nc2s1`: the growth in [1] is 33.4%; in assay [2], 23.5%; in [3], -64.6% (active); in assay [4], 8.57% (active); in [5] it was -18% (active); in assay [6] it was 50.1%. Also, the growth was -41.4% (active) in assay [7], -29% (active) in assay [8] and 22.2% in assay [9].

With `COC(=O)[C@H](CCCCNC(=O)OCc1ccccc1)NC(=O)[C@@H](NC(=O)Nc1cc(C(F)(F)F)cc(C(F)(F)F)c1)C(C)C`, the growth is -82.2% [100 µM] (active) in [1]; -18.9% [100 µM] (active) in assay [2]; -61.4% [100 µM] (active) in assay [3]; -87.8% [100 µM] (active) in assay [4]; -90.8% [100 µM] (active) in assay [5]; -85% [100 µM] (active) in assay [6]. For the same compound, the growth in [10] was -65.5% [100 µM] (active); in assay [8], -78.5% [100 µM] (active); in assay [9], -75.6% [100 µM] (active).

`COc1ccc(-c2nnc3c4[nH]cnc4ncn23)c(OC)c1`: the growth in assay [1] is 26.5%; in [2], 11.5%; in assay [3], 37.4%; in [4], 29%; in assay [6], 33%; in assay [10], 20.1%. In addition, the growth in assay [7] was 14.6%; in assay [8] it was 40.6%; in [9] it was 10.5%.

Consider `CCCCCCCCCCNCCSS(=O)(=O)O`, for which the growth in assay [1] was 73.3%; in assay [2] it was 6.77% (active); in assay [3] it was 106%; in assay [4] it was 76.3%; in assay [5] it was 104%; in assay [6] it was -35.9% (active). For the same compound, the growth in [7] is 99.3%; in assay [8], 101%; in assay [9], 34.3%.

Consider `O=C1NC(=O)/C(=C\c2ccco2)S1`, for which the growth is 112% in [1]; 111% in assay [2]; 101% in assay [3]; 89.5% in assay [4]; 106% in [5]; 99.4% in [6]. The growth is 103% in assay [7], 108% in assay [8] and 104% in assay [9].

On to `COC(=O)[C@H](Cc1cnc[nH]1)NC(=O)[C@@H](NC(=O)Nc1cc(C(F)(F)F)cc(C(F)(F)F)c1)C(C)C`, for which the growth was -100% [100 µM] (active) in assay [1]; -46% [100 µM] (active) in assay [2]; -94.4% [100 µM] (active) in assay [3]; -95.9% [100 µM] (active) in assay [4]; -89.3% [100 µM] (active) in [5]; -92.7% [100 µM] (active) in [6]. Also, the values for the growth in assay [7], in assay [8] and in assay [9] were -95.7% [100 µM] (active), -87.6% [100 µM] (active) and -89% [100 µM] (active), respectively.

Regarding `CCCCCCCSc1ncnc2[nH]ncc12`, the growth in assay [1] was 89.5%; in assay [2], 88.8%; in [3] it was 120%; in [4], 84.4%; in [5], 61.2%; in [6] it was 82.3%. The growth in [7] is 87.5%; in assay [8], 104%; in [9] it was 109%.

Regarding `FCc1ncc(-c2ccc(C(F)(F)F)cc2)c(NC2CCCCCC2)n1`, the growth was -27.6% [100 µM] (active) in assay [1]; -2.97% [100 µM] (active) in assay [2]; -16.9% [100 µM] (active) in assay [3]; 0% [100 µM] (active) in assay [4]; 1.22% [100 µM] (active) in assay [5]; -0.671% [100 µM] (active) in [6]. The values for the growth in assay [10], in [8] and in assay [9] were -40.9% [100 µM] (active), -6.1% [100 µM] (active) and 2.44% [100 µM] (active), respectively.

In the case of `NS(=O)(=O)c1ccc(-n2nc(-c3ccc(Br)cc3)ccc2=O)cc1`, the growth is 12.4% [100 µM] in assay [1]; 40.1% [100 µM] in assay [2]; 55.1% [100 µM] in assay [3]; 34.2% [100 µM] in [4]; 40.9% [100 µM] in assay [5]; 66.8% [100 µM] in [6]. For the same compound, the growth was 67% [100 µM] in [7], 106% [100 µM] in assay [8] and 62.4% [100 µM] in assay [9].
